Test results taken from PubChem BioAssay (NCI).
The panel holds about 83,000 compounds, 20% with a hit somewhere; the sample as a whole holds those more often.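 In brief: 96-well plates, 48 h treatment, single concentration, percent growth endpoint.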 Values without a mark were called inactive. Calls of active or inactive are those of the source. How the source made its calls: active means growth percent below 10; inactive means the rest.

System: HL-60(TB) leukemia
Assay: NCI-60 one-dose screen, 48 h (100 = growth as untreated, 0 = no growth, -100 = all killed)
Details: 10 µM unless noted

Structure (SMILES)	growth
O=C(Nc1ccncc1)C(=O)c1cn(S(=O)(=O)c2cc(Cl)cc(Cl)c2)c2ccccc12	58.9%
COc1cccc(/C=C\C(=O)c2ccccc2)c1	43.9%
Cc1nc2sc(C(=O)Nc3ccccc3)c(N)c2cc1C(O)c1ccccc1 (stereo not given)	-54% (active)
O=[N+]([O-])c1ccc(Sc2nc(Cl)nc(NC3CCCC3)n2)cc1	-26% [100 µM] (active)
CCCCn1c(C(=O)c2c[nH]c3ccccc23)n[nH]c1=S	90.8%
CCC/C=C(\C)C(C)(C#N)C(=O)OCC (stereo not given)	103%
CCOc1ccc(-n2c(-c3cc(OC)c(OC)c(OC)c3)nnc2-c2ccc(OC)cc2N)cc1	28.5%
Brc1ccc2[nH]cc(-c3nc(-c4c[nH]c5ncccc45)cs3)c2c1	32.7%
O=C(O)c1ccc2nc(-c3ccc(OCCCCCOc4ccc(-c5nc6ccc(C(=O)O)cc6[nH]5)cc4)cc3)[nH]c2c1	108%
COc1cccc(/C=N/NC(=O)c2ccccc2N2CCCC2)c1O	4.58% (active)
COc1ccc(-c2cc(C(=O)N3N=C(c4ccc(N)cc4)CC3c3ccc(Cl)cc3)c3cc(OC)ccc3n2)cc1 (stereo not given)	4.62% (active)
Cc1ccc(S(=O)(=O)/C(=C\c2ccc(Cl)cc2)C(=O)c2ccccc2)cc1	97.1%
CCOC(=O)c1ccc2c(c1)ncn2-c1ccc(NC(=O)Nc2cccc(C)c2)cc1	78.3%
O=C1Nc2ccccc2/C1=N/N=C/c1ccc(OC2OC(CO)C(O)C(O)C2O)cc1 (stereo not given)	101%
O=C(N/N=C/C=C\c1ccccc1)C(=O)N/N=C/C=C/c1ccccc1	110%
NS(=O)(=O)c1ccc(Br)cc1	96.2%
COC(=O)/C=C1\SC(=Nc2cccc(OC)c2)N(CCc2c[nH]c3ccccc23)C1=O	22.2%
[N-]=[N+]=NCc1cccc(/C(O)=C/C(=O)C(=O)O)c1	17.3%
CC[N+](C)(C)N	103%
CCOC(=O)c1cc2c(n(C)c1=O)-c1cnn(-c3ccc(OC)cc3)c1CC2	113%

Structure (SMILES)	growth
Cc1cccc(NC(=O)Nc2ccc(-c3ccc4c(c3)NC(=O)/C4=C\c3ccc[nH]3)cc2)c1	75.1%
CCOC(=O)c1coc(C(=O)OCC)c1C(=O)OCC	105%
COc1cc(/C=N/Nc2ncc(-c3cc4cc5c(cc4o3)OCO5)s2)cc(OC)c1OC	14.7%
COc1cc(C(=O)N2CCN(C(=O)c3ccco3)CC2)c(N)cc1OCc1ccccc1	99.8%
Cn1c(=O)[nH]c2ccccc2c1=O	111%
CCCCCC1CCCCN1C(=O)OCCCC (stereo not given)	102%
CCOc1nc(-c2ccccc2)cc2c(O)c(C(=O)NN)[nH]c(=O)c12	151%
NC(=O)c1c(NC(=O)COC(=O)Cc2ccccc2F)sc2c1CCC2	135%
COc1ncc(-c2ccc3ncnc(Nc4cccc(Cl)c4)c3c2)cc1NS(=O)(=O)CCN1CCOCC1	23.9%
Cc1cccc(NCS(=O)(=O)O)c1	103%
COc1cc(-c2cc(-c3ccc(C)cc3)nc3nc(N)[nH]c(=O)c23)ccc1Oc1ccnc2cc(Cl)ccc12	56.2%
COc1ccc(/C(=C\c2ccc3c(c2)OCO3)C(=O)Nc2nc3ccccc3s2)cc1OC	92%
O=C(CSc1nc2sc3c(c2c(=O)n1-c1ccc(Cl)cc1)CCCC3)Nc1nc(-c2cccc(Br)c2)cs1	101%
O=C1CN(CCN2CC(=O)NC(=O)C2)CC(=O)N1	88%
Cc1ccc(-c2cc(C(=O)Nc3ccc(S(=O)(=O)N4CCCCC4)cc3)[nH]n2)c(O)c1	48.7%
Cc1cc(N[C@@H]2CCC[C@H](Nc3ccnc4cc(Cl)ccc34)C2)nc(N2CCCCCC2)n1	-72.5% (active)
COc1ccc(C2=NN3C(C2)c2cc(Br)ccc2OC3c2ccncc2)cc1 (stereo not given)	93.5%
CCN1C(=O)/C(=c2\sc3n(c2=O)NC2C(N=3)N(CC)C(=O)N2CC)c2ccccc21 (stereo not given)	-4.75% (active)
c1ccc(N2c3nc4ccccc4cc3Sc3cc4ccccc4nc32)nc1	97.2%
CC(=O)C(=Cc1ccc(C=C(C(C)=O)C(C)=O)cc1)C(C)=O	7.08% (active)
